A structure can be active in one record and inactive in another. Calls of active or inactive are those of the source. How the source made its calls: active means hit-call score of the fitted dose curve at least 0.9, where 1 is the maximum; inactive means score below 0.9.
These molecules were tested on Tumor necrosis factor (Homo sapiens) (UniProt P01375) (assay: BSK_LPS_TNFa: BioMAP Diversity Plus: LPS Assay for Tumour Necrosis Factor alpha (TNFa) Biomarker Activity (AID 2283085)). Details: primary human HUVEC with PBMC; actives raise or lower the signal.
Procedure: BSK_LPS is a cell-based, multiplexed-readout assay that uses umbilical vein endothelium and peripheral blood mononuclear cells, a human vascular primary cell co-culture, with measurements taken at 24 hours after chemical dosing in a 96-well plate.BSK_LPS_TNFa is an assay component measured in the BSK_LPS assay. It measures TNF-a antibody related to regulation of gene expression using ELISA technology.Data from the assay component BSK_LPS_TNFa was analyzed into 1 assay endpoint. This assay endpoint, BSK_LPS_TNFa, was analyzed with bidirectional fitting relative to DMSO as the negative control and baseline of activity. Using a type of binding reporter, gain or loss-of-signal activity can be used to understand changes in the signaling as they relate to the gene TNF. Furthermore, this assay endpoint can be referred to as a primary readout, because this assay has produced multiple assay endpoints where this one serves a signaling function. To generalize the intended target to other relatable targets, this assay endpoint is annotated to the cytokine intended target family, where the subfamily is inflammatory factor.
The levels of cell surface (or secreted, indicated by the prefix "s") biomarker endpoints were measured by ELISA. Overt cytotoxicity to cells in confluent adherent cultures (all systems other than the BT system) was assessed by measuring total protein levels using sulforhodamine B (SRB) staining in parallel cultures at the time of biomarker measurements, indicated as SRB endpoints. For proliferation assays for adherent cell types, individual cell types are cultured at sub-confluence and relative cell numbers quantified by SRB staining at time points optimized for each system (48 h: 3C and CASM3C systems; 72 h: BT and HDF3CGF systems; 96 h: SAg system). SRB was performed by staining cells with 0.1% SRB after fixation with 10% TCA and reading wells at 560 nm.Viability and proliferation of PBMC (T cells) was quantified by Alamar Blue reduction for the SAg and BT systems. For PBMC viability (referred to as PBMC Cytotoxicity within the assay endpoint names), cells were plated (75,000/well in a 96-well plate) and then chemical samples added for 1 h before addition of activators, SEB and TSST-1 (20 ng/mL final concentration each). Cells were incubated for 90 h. Then, Alamar Blue (20 uL/well) (Invitrogen, Cat DAL1100) was added for 6 h, and the plates were read with a fluorescence microplate reader at 546/580 nm (excitation/emission). For PBMC proliferation, cells were plated and activated as above but incubated for only 16 h prior to addition of Alamar Blue. Plates were read after 6 h.

Sequence of Tumor necrosis factor (Homo sapiens) (P01375 whole entry, looked up): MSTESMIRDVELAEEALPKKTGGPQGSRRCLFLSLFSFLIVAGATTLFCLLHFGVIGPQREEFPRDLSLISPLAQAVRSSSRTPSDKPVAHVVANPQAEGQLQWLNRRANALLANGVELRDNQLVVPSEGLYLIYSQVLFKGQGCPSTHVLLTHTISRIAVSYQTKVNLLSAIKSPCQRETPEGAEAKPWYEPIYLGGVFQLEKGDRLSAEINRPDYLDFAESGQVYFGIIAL

Question: With O=C(O)C1(c2ccc3c(c2)OC[C@H](Cc2ccc(-c4ccccc4)cc2)[C@H]3O)CCCC1 as the molecule, how does the outcome read?
Answer: inactive

Question: Clc1cccc(Cl)c1 was tested. Which outcome did it give?
Answer: inactive

Question: With Cc1c([N+](=O)[O-])c(C)c([N+](=O)[O-])c(C(C)(C)C)c1[N+](=O)[O-] as the molecule, how does the AC50 read?
Answer: 28 µM (active)

Question: CCCCN(CCCC)C(=S)[S-].CCCCN(CCCC)C(=S)[S-].[Ni+2] was tested. Which outcome did it give?
Answer: inactive

Question: N#Cc1cccnc1 was tested. Which outcome did it give?
Answer: inactive

Question: How did the outcome turn out when CC(C)(C)c1ccccc1O was run?
Answer: inactive

Question: Nc1ccc(N)cc1 was tested. Which outcome did it give?
Answer: inactive

Question: Which outcome does the source give for NC(=O)CCl here?
Answer: inactive

Question: OCCN(CCO)CCO was tested. Which outcome did it give?
Answer: inactive

Question: CC(C=O)Cc1ccc2c(c1)OCO2 (stereo not given) was tested. Which outcome did it give?
Answer: inactive

Question: For O=C(N[C@H]1CN2CCC1CC2)c1ccc2c(c1)OCCO2, which outcome is on record?
Answer: inactive

Question: Which outcome does the source give for O=S(=O)(c1ccc(Cl)cc1)c1cc(Cl)c(Cl)cc1Cl here?
Answer: inactive

Question: Which outcome does the source give for CCC(C)(C#N)N=NC(C)(C#N)CC (stereo not given) here?
Answer: inactive

Question: How did the AC50 turn out when O=[N+]([O-])c1ccc(Nc2ccccc2)cc1 was run?
Answer: 32.5 µM (active)

Question: C#CCOC(=O)/C=C(C)/C=C/CC(C)CCCC(C)C (stereo not given) was tested. Which outcome did it give?
Answer: inactive

Question: How did the outcome turn out when Oc1cc(Cl)c(Cl)cc1Cl was run?
Answer: inactive

Question: With COc1ccccc1N as the molecule, how does the outcome read?
Answer: inactive

Question: CCOC(=O)CCN(SN(C)C(=O)Oc1cccc2c1OC(C)(C)C2)C(C)C was tested. Which outcome did it give?
Answer: inactive

Question: How did the outcome turn out when CN(C)C(=S)S was run?
Answer: inactive

Question: How did the outcome turn out when O=C(CCl)NCO was run?
Answer: inactive

Question: How did the AC50 turn out when CC1(C)[C@H](C(=O)O[C@H](C#N)c2cccc(Oc3ccccc3)c2)[C@@H]1/C=C(\Cl)C(F)(F)F was run?
Answer: 2.79 µM (active)

Question: What about the outcome of the same molecule?
Answer: inactive

Question: O=C(O)COc1cc(Cl)c(Cl)cc1Cl was tested. Which outcome did it give?
Answer: inactive

Question: For c1ccc2sc(SNC3CCCCC3)nc2c1, which AC50 is on record?
Answer: 30.5 µM (active)

Question: Which AC50 does the source give for O=C1C=CC(=O)c2ccccc21 here?
Answer: 0.623 µM (active)

Question: OC(Cc1ccccc1Cl)(Cn1cncn1)C1(Cl)CC1 (stereo not given) was tested. Which outcome did it give?
Answer: inactive

Question: For Oc1c(Br)cc(Br)cc1Br, which outcome is on record?
Answer: inactive

Question: With [Cl][Sn]([c]1ccccc1)([c]1ccccc1)[c]1ccccc1 as the molecule, how does the AC50 read?
Answer: 0.134 µM (active)

Question: Which outcome does the source give for CC(C)(C)c1cc([N+](=O)[O-])cc(C(C)(C)C)c1O here?
Answer: inactive

Question: How did the outcome turn out when Oc1c(Cl)cc(Cl)cc1Cl was run?
Answer: inactive

Question: Which outcome does the source give for Clc1cccc(Cl)c1Cl here?
Answer: inactive

Question: For O=S(=O)(C(Cl)(Cl)Cl)C(Cl)(Cl)Cl, which outcome is on record?
Answer: inactive

Question: Which outcome does the source give for CCCCCCCCCCCCN(C)C here?
Answer: inactive

Question: Which outcome does the source give for CCOP(=S)(OCC)SCS(=O)(=O)C(C)(C)C here?
Answer: inactive

Question: With Cc1cc(Cl)ccc1N as the molecule, how does the outcome read?
Answer: inactive

Question: Which outcome does the source give for Oc1ccc(Cc2ccc(O)cc2)cc1 here?
Answer: inactive

Question: O=[N+]([O-])c1cccc2ccccc12 was tested. Which outcome did it give?
Answer: inactive

Question: With CCCCOC(=O)COC(=O)c1ccccc1C(=O)OCCCC as the molecule, how does the outcome read?
Answer: inactive

Question: Which outcome does the source give for Cc1ccccc1OP(=O)(Oc1ccccc1C)Oc1ccccc1C here?
Answer: inactive

Question: With Oc1cccc(-c2ccccc2)c1 as the molecule, how does the outcome read?
Answer: inactive

From PubChem BioAssay (EPA / NIEHS)
